Reference: PubChem BioAssay (NCATS)
“And” between values parts separate entries of the source, which are not always exact repeats. Equal entries are not always repeated. Inconclusive results are not listed. Some compounds were tested as several samples or in several runs, with calls that do not always agree. The source made the active and inactive calls. Calls follow the shape of the dose curve; as a rule, active = well fitted inhibition curve with a large enough effect; inconclusive = small, poorly fitted or top-dose-only effect; inactive = flat fitted curve, though single readings scatter.

What was measured:
[1] = test system: HaCat; assay: Cytotoxic Profiling of Annotated Libraries Using Quantitative High-Throughput Screening (AID 1296008); details: Five cell lines viability, CellTiter-Glo ATP luminescence, 48-72 h; max response: stronger effect = lower value
Method in brief: (§1)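 Cells exposed to compounds for 48 or 72 hr at 37 degrees Celsius. Viability read as ATP-coupled luminescence with CellTiter-Glo after 10 min at room temperature.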

[2] = test system: KB-3-1; assay: as above; details: Five cell lines viability, CellTiter-Glo ATP luminescence, 48-72 h; max response: stronger effect = lower value
Method in brief: as §1

[3] = test system: NIH3T3; assay: as above; details: Five cell lines viability, CellTiter-Glo ATP luminescence, 48-72 h; max response: stronger effect = lower value
Method in brief: as §1

[4] = test system: MCC-13; assay: qHTS assay to identify novel small-molecules to repurpose for Merkel cell carcinoma treatment (AID 1296009); details: MCC and control cell lines, CellTiter-Glo viability, 72 h; series mostly up to 46 µM
Method in brief: (§2)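 Dose-response viability screen; 72 hr exposure at 37 degree celsius; CellTiter-Glo added, 10 min room temperature, luminescence read; RLUs scaled between no-cell and DMSO wells.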

[5] = test system: MCC-26; assay: as above; details: MCC and control cell lines, CellTiter-Glo viability, 72 h; series mostly up to 46 µM
Method in brief: as §2

[6] = test system: MKL-1; assay: as above; details: MCC and control cell lines, CellTiter-Glo viability, 72 h; series mostly up to 46 µM
Method in brief: as §2

[7] = test system: MKL-2; assay: as above; details: MCC and control cell lines, CellTiter-Glo viability, 72 h; series mostly up to 46 µM
Method in brief: as §2

[8] = test system: HACAT; assay: as above; details: MCC and control cell lines, CellTiter-Glo viability, 72 h
Method in brief: as §2

[9] = test system: HEK293T; assay: as above; details: MCC and control cell lines, CellTiter-Glo viability, 72 h; at 44.8 µM (top of the series)
Method in brief: as §2

[10] = test system: NIH3T3; assay: as above; details: MCC and control cell lines, CellTiter-Glo viability, 72 h
Method in brief: as §2

[11] = at 44.8 µM (top of the series) unless noted
% is scaled to controls: 0 for no effect and ±100 for the full control effect; potency is read from the fitted curve at half-maximal effect.
Also: nearly all actives have a fitted effect of over 60% in size.

CCCc1nn(C)c2c(=O)[nH]c(-c3cc(S(=O)(=O)N4CCN(C)CC4)ccc3OCC)nc12
inactive: max response [1] -6.49% and -10.8% | max response [2] 4.32% | outcome [2] | max response [3] -19.3% and 3.51% | Potency [4] | Potency [5] | Potency [6] | Potency [7]

NCCc1ccc(O)c(O)c1
inactive: max response [1] 2.7% | outcome [1] | max response [2] -3.12% and 0.713% | max response [3] 2.44% and -9.95% | outcome [8, 11] | Potency [5]
inactive and 23.7 µM (active): Potency [6]
inactive and 5.31 µM (active): Potency [4]
18.7 µM (active) and inactive: Potency [7]

NCCCC(N)(C(=O)O)C(F)F (stereo not given)
inactive: max response [1] -8.41% | outcome [1] | max response [2] -4.94% and 7.79% | max response [3] -17.4% | outcome [8, 11] | Potency [4] | Potency [5] | Potency [6] | Potency [7]

O=c1[nH]cnc2[nH]ncc12
inactive: max response [1] 0.897% | outcome [1] | max response [2] 2.11% and 5.17% | max response [3] 4.86% and -3.07% | outcome [8, 11] | Potency [4] | Potency [5] | Potency [6] | Potency [7]

O=C(O)CCc1ccc(NCc2cccc(Oc3ccccc3)c2)cc1
inactive: max response [1] -7.54% | outcome [1] | max response [2] -3.52% and 6.14% | outcome [3] | outcome [8, 11] | outcome [9] | Potency [5] | activity change, negative = cytotoxicity [6] -1.7% [at 0.00266 µM]

COc1ccc([C@@H]2CC(=O)c3c(O)cc(O[C@@H]4O[C@H](CO[C@@H]5O[C@@H](C)[C@H](O)[C@@H](O)[C@@H]5O)[C@@H](O)[C@H](O)[C@@H]4O)cc3O2)cc1O
inactive: max response [1] -2.14% and 4.84% | max response [2] 2.27% | outcome [2] | max response [3] 2.09% | outcome [3] | outcome [9] | Potency [4] | Potency [5] | Potency [6] | Potency [7] | outcome [10, 11]

NC(N)=NC(=O)c1nc(Cl)c(N)nc1N
inactive: max response [1] -3.73% | outcome [1] | outcome [2] | max response [3] -0.651% | outcome [3] | outcome [8, 11] | Potency [4] | Potency [5] | Potency [6] | Potency [7] | outcome [10, 11]

CN(C)C(=O)c1ccc(S(=O)(=O)c2ccc(NC(=O)[C@@](C)(O)C(F)(F)F)c(Cl)c2)cc1
inactive: max response [1] -8.31% | outcome [1] | max response [2] -27.1% and -22.5% | outcome [3] | outcome [8, 11] | Potency [4] | Potency [5] | Potency [6] | outcome [10, 11]

Cn1cnc2c(F)c(Nc3ccc(Br)cc3Cl)c(C(=O)NOCCO)cc21
active: Potency [1] 1.48 µM | Potency [2] 9.35 µM | Potency [3] 4.18 µM
inactive: max response [2] -17.4% and -1.76% | Potency [5] | Potency [6] | Potency [7]

Cc1cn[nH]c1
inactive and 5.9 µM (active): Potency [6]
inactive: max response [1] -8.18% | outcome [1] | max response [2] 12.8% | outcome [2] | max response [3] 3% | outcome [8, 11] | outcome [9] | Potency [4] | Potency [5] | Potency [7]

c1ccc([C@H]2CN3CCSC3=N2)cc1
inactive: max response [1] 1.22% | outcome [1] | max response [2] -2.88% and 1.89% | max response [3] 1.43% and 2.53% | outcome [8, 11] | outcome [9] | Potency [4] | Potency [5] | Potency [6] | Potency [7]

CC(C)NCC(O)COc1ccc(COCCOC(C)C)cc1 (stereo not given)
inactive: max response [1] -3.77% | outcome [1] | max response [2] 14.8% and -14.7% and -10.9% | max response [3] 4.85% | outcome [3] | outcome [8, 11] | Potency [4] | Potency [5] | Potency [6] | Potency [7] | outcome [10, 11]

CCN(CC)CCCC(C)Nc1ccnc2cc(Cl)ccc12 (stereo not given)
inactive: outcome [1] | max response [2] -0.795% and 2.69% | outcome [2] | max response [3] -0.66% | outcome [3] | outcome ([8]; at 9.27 µM (top of the series)) | outcome ([8]; at 17.4 µM (top of the series)) | outcome ([8]; at 44.8 µM (top of the series)) | outcome [9] | Potency [4] | Potency [5] | Potency [6] | outcome ([10]; at 9.27 µM (top of the series)) | outcome ([10]; at 44.8 µM (top of the series))

O=c1[nH]c(-c2ccc(C(F)(F)F)cc2)nc2c1CSCC2
inactive: max response [1] -17.6% and -9.05% | max response [2] 9.93% | outcome [2] | max response [3] -7.54% | Potency [4] | Potency [5] | Potency [6] | Potency [7]

O=C1CCCC2=C1C(c1[nH]ncc1Cl)N=C(Nc1nc3ccccc3o1)N2 (stereo not given)
inactive: max response [1] -0.0608% | outcome [1] | max response [2] 5.25% | outcome [2] | max response [3] -1.09% | outcome [3] | outcome [8, 11] | Potency [4] | Potency [5] | Potency [6] | Potency [7] | outcome [10, 11]

CNCc1ccc(-c2[nH]c3cc(F)cc4c3c2CCNC4=O)cc1
inactive: max response [1] 4.8% | outcome [1] | max response [2] 9.78% | max response [3] -1.23% and -23.6% | outcome [8, 11] | Potency [4] | Potency [5] | Potency [6]
